This note sets out measurements from the supplement of paper PMC12350171.

Structures can show the parent of a compound that is named as a salt. Unmarked numbers belong to inactive results.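 How the source made its calls: active = normalised median growth AUC below 0.1 of DMSO control; inactive = AUC 0.1 or higher.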
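Further: active when median AUC fell below 0.1.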

This test has as its system S. enterica typhimurium tolC KO. The test is described as follows: growth AUC normalised to DMSO control (median) (fraction of control); higher = less growth inhibition, active = hit call of the paper. Particulars: 20 µM. The method, boiled down:
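Each strain went through two overnight passages under anaerobic conditions before growth in mGAM in 96-well plates, starting at OD578 0.01, with each compound from the approved-drug library at 20 μM and 1% DMSO. Inside an anaerobic incubator, OD578 was recorded every hour for 24 h. Growth curves were cut off at entry into stationary phase, and the area under the curve was calculated by the trapezoidal rule and normalised to vehicle wells on the same plate. Reported values are medians of three biological replicates.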
`Cc1ccc(S(=O)(=O)NC(=O)NN2CC3CCCC3C2)cc1` (stereo not drawn) [Gliclazide]: the “growth AUC normalised to DMSO control” value was 1.01.
Consider `O=c1[nH]cc(F)c(=O)[nH]1` [5-fluorouracil], for which the “growth AUC normalised to DMSO control” value was 0.806.
Next, `COC(=O)C1=C(C)NC(C)=C(C(=O)OC)C1c1ccccc1[N+](=O)[O-]` [Nifedipine]: 0.994.
On to `COc1ccc(CN(CCN(C)C)c2ccccn2)cc1` [Pyrilamine maleate], for which the “growth AUC normalised to DMSO control” value is 0.987.
With `Cc1c(Cl)cccc1Nc1ccccc1C(=O)O` [Tolfenamic acid], the “growth AUC normalised to DMSO control” value was 0.992.
To `C[C@@](Cc1ccc(O)c(O)c1)(NN)C(=O)O` [Carbidopa] belongs 1.01.
In the case of `CCN(CC)CCCC(C)Nc1ccnc2cc(Cl)ccc12` (stereo not drawn) [Chloroquine diphosphate], the “growth AUC normalised to DMSO control” value was 1.
Regarding `c1ccc(-c2ccc(C(c3ccccc3)n3ccnc3)cc2)cc1` (stereo not drawn) [Bifonazole], the “growth AUC normalised to DMSO control” value is 0.92.
For `C[C@H](CS)C(=O)N1CCC[C@H]1C(=O)O` [Captopril], the “growth AUC normalised to DMSO control” value is 1.01.
Regarding `Nc1ccc(C(=O)NCC(=O)O)cc1` [Aminohippuric acid], the “growth AUC normalised to DMSO control” value was 0.999.
With `CC(C(=O)O)c1ccc(N2Cc3ccccc3C2=O)cc1` (stereo not drawn) [Indoprofen], the “growth AUC normalised to DMSO control” value is 0.997.
For `CO[C@@]1(NC(=O)Cc2cccs2)C(=O)N2C(C(=O)O)=C(COC(N)=O)CS[C@@H]21` [Cefoxitin sodium salt], the “growth AUC normalised to DMSO control” value was 0.0113 (active).
Next, `CN1CCN(CCCN2c3ccccc3Sc3ccc(C(F)(F)F)cc32)CC1` [Trifluoperazine dihydrochloride]: 0.929.
